This is an account of results in PubChem BioAssay (NCI).

Compounds without any hit were thinned out: in the full panel of roughly 83,000, 20% have a hit.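 Plates (96-well) were seeded with cells, treated with compound at one concentration, and incubated for 48 hours before percent growth was determined.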 Values without a mark were called inactive. Activity calls are given as the source filed them. The calls were made as follows: active = growth percent below 10; inactive = the rest.

Assay in all cases: NCI-60 one-dose screen, 48 h (100 = growth as untreated, 0 = no growth, -100 = all killed)
Holding throughout (conditions): 10 µM unless noted

The subject of test [1] is SK-MEL-2 melanoma.
Test [2] concerns EKVX NSCLC.
The subject of test [3] is SN12C renal.
Test [4] has as its system UO-31 renal.
The subject of test [5] is TK-10 renal.
Test [6] deals with ACHN renal.
Test [7] deals with CAKI-1 renal.
Test [8] has as its system A498 renal.
The test system of test [9] is CCRF-CEM leukemia.
Test [10] has as its system MOLT-4 leukemia.

Regarding `Cc1ccccc1[C@H]1C(C(=O)c2ccc(Cl)cc2)C2(N[C@@H]1c1ccccc1)C(=O)Nc1ccc(Cl)cc12` (some centres undefined), the growth in test [1] is -64% (active); in test [2], -20.6% (active); in test [3] it was -95.4% (active); in test [4], 0.337% (active); in test [5], 9% (active); in test [6], -9.02% (active). The growth was 8.92% (active) in test [7], 50% in [8], -14.9% (active) in [9] and -17.5% (active) in test [10].

In the case of `CC(=O)Nc1cccc(Nc2nc(NCc3ccccc3)c3ccccc3n2)c1`, the growth was -89.2% (active) in test [1]; -97.6% (active) in [2]; -90.2% (active) in [3]; -98.5% (active) in test [4]; -96.7% (active) in [5]; -100% (active) in [6]. The growth in test [7] is -94.8% (active); in [8], -99.3% (active); in test [9], -13.8% (active); in test [10] it was -61% (active).

As for `C=C1CC[C@@H]2[C@]3(C)COC(c4cn(-c5ccccc5)nc4-c4ccccc4)O[C@@H]3CC[C@@]2(C)[C@@H]1C/C=C1/C(=O)OC[C@H]1O` (some centres undefined), the growth is -81.1% (active) in test [1]; -63.5% (active) in [2]; -67.1% (active) in test [3]; -78.1% (active) in [4]; -57.3% (active) in [5]; -95.5% (active) in test [6]. The growth was -39.7% (active) in test [7], -13.9% (active) in test [8], 31.5% in [9] and -45.7% (active) in test [10].

`O=C(COc1ccc(NC(=O)Nc2ccc(Cl)c(Cl)c2)cc1)N=Nc1c(O)[nH]c2ccc([N+](=O)[O-])cc12`: the growth in test [1] was 48.7%; in test [2], 85.6%; in [3], 52.6%; in test [4], 85.3%; in test [5], 113%; in test [6], 77.8%. Also, the growth is 72% in [7], 98.2% in test [8], 30.4% in [9] and 28% in test [10].

Turning to `CN(C)c1nc(NCCNS(=O)(=O)c2ccc(C(=O)/C=C/c3ccc(C(F)(F)F)cc3)cc2)nc(Nc2ccc(F)cc2)n1`, the growth is -7.74% (active) in [1]; 13.6% in test [2]; -99.1% (active) in test [3]; 25.5% in test [4]; 26.2% in test [5]; 1.99% (active) in test [6]. Further, the growth in test [7] is 4.56% (active); in test [8], 49.6%; in test [9], 10.1%; in [10], 0.0408% (active).

On to `COc1cc(C2CC(c3cc(OC)c(OC)c(OC)c3)=Nc3c(N)nc(N)nc3N2)ccc1Oc1nc(NCCO)nc(N2CCOCC2)n1` (centres undefined), for which the growth in test [1] was 105%; in test [2], 84.3%; in test [3] it was 93%; in test [4], 84.1%; in test [5], 120%; in test [6] it was 101%. For the same compound, the growth in test [7] was 80.8%; in test [8], 105%; in test [9] it was 102%; in test [10] it was 96.7%.

For `COc1ccc(NC(=O)Cn2c(O)c(N=Nc3ccc(S(N)(=O)=O)cc3)c3ccccc32)cc1`, the growth in test [1] was 50.6%; in test [2], 62%; in [3], 60%; in [4], 84.1%; in test [5], 75.9%; in [6], 35.2%. The growth in test [7] is 27.4%; in test [8], 103%; in [9] it was 85.3%; in [10] it was 73.6%.

In the case of `CC(=O)Nc1cccc(Nc2nc(N[C@H]3CCCc4ccccc43)c3ccccc3n2)c1`, the growth was 123% in test [1]; 98.7% in test [2]; 103% in test [3]; 91.8% in test [4]; 99.1% in [5]; 102% in test [6]. Further, the growth is 89.5% in test [7], 105% in test [8], 103% in test [9] and 100% in test [10].

In the case of `CSc1ccc(C(=O)Nc2ccc3nn(/C(C#N)=C/c4ccccn4)nc3c2)cc1`, the growth in test [1] was -77.8% (active); in test [2], -96.3% (active); in [3] it was -45.5% (active); in [4] it was -100% (active); in test [5], -96.7% (active); in [6], -96% (active). Moreover, the growth was -42.9% (active) in test [7], 56.8% in [8], -33.8% (active) in test [9] and -24.9% (active) in test [10].

`O=C(C1=CNC(=S)NC1c1ccc(O)cc1)c1cc2ccccc2oc1=O` (centres undefined): the growth was 101% in test [1]; 107% in test [2]; 99.3% in [3]; 72.4% in test [4]; 130% in [5]; 108% in test [6]. In addition, the growth in test [7] is 87.6%; in [8] it was 139%; in test [9], 92%; in [10], 94.1%.

For `N/C(=N\c1nc2ccccc2s1)NC(=O)Nc1c(Cl)cccc1Cl`, the growth in test [1] is 6% (active); in test [2] it was 37.6%; in [3], 30.4%; in test [4], 47.6%; in test [5] it was 93.8%; in [6], 48.1%. The growth is 32% in test [7], 94.3% in test [8], 30% in test [9] and 30% in test [10].

Consider `CCOC(=O)C1=C(N)N(c2ccccc2)C2=C(C(=O)CC(C)(C)C2)C1c1ccc(N2CCOCC2)cc1` (centres undefined), for which the growth is 97.4% in test [1]; 95.4% in test [2]; 95.7% in test [3]; 90.3% in [4]; 108% in [5]; 96.7% in test [6]. For the same compound, the growth in test [7] was 82.1%; in test [8], 110%; in [9], 105%; in test [10], 99.2%.

For the compound `Cc1sc2c(c1C)C(c1ccc(Cl)cc1)=N[C@@H](CC(=O)NCCCCCNC(=O)COc1ccc(C3CCC(=O)NC3=O)cc1)c1nnc(C)n1-2` (some centres undefined), the growth in test [1] was 13.4%; in [2], 29.5%; in test [3] it was 18.7%; in test [4] it was 27.8%; in test [5] it was 5.57% (active); in [6], 44%. The growth in test [7] is 16.4%; in test [8], 48.4%; in test [10], 16.4%.
